Laboratory results: PubChem BioAssay (NCI)
About 83,000 compounds went through this panel and 20% of them were active in at least one assay; those are over-represented in the sample as a whole.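 Growth was measured after 48 h exposure to one concentration of compound in 96-well plates. Values under 10 count as active.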 Values without a mark were called inactive. Active and inactive are the calls of the source.

These molecules were tested on HS 578T breast (assay: NCI-60 one-dose screen, 48 h (100 = growth as untreated, 0 = no growth, -100 = all killed)). Conditions: 10 µM unless noted.
Protocol: Growth inhibition of the HS 578T human tumor cell line is measured as a screen for anti-cancer activity. Cells are grown in 96 well plates and exposed to the test compound for 48 hours. Compounds are tested at a single concentration, which is 10^-5 M for most compounds. The reported endpoint is percent growth (GI% or GIPRCNT), where numbers from 0 - 100% represent growth inhibition, and numbers from -100% - 0 represent cell death. For example, a value of 40 represents 60% growth inhibition. A value of 0 means no net growth occurred over the course of the experiment. A value of -40 indicates 40% of cells at the beginning of the experiment died by the end of the experiment. A value of -100 means all cells are dead at the end of the experiment.
NCI-60 Human Tumor Cell Lines Screen was performed using the standard one-dose NCI protocol, which is described in more detail at https://dtp.cancer.gov/discovery_development/nci-60/default.htm.
Compounds with GIPRCNT values below 10 were considered active. Activity score was based on GIPRCNT using the following formula: […]
Score is 0 for GIPRCNT values of 100 or above, 50 for GIPRCNT values of 0, and 100 for GIPRCNT values of -100.

Compound	growth
COC1=C(c2ccccc2)C(=O)C(OC)=C(c2ccccc2)C1=O	96.8%
Cc1nn(-c2ccc(Br)cc2)c2nc(CCl)[nH]c(=O)c12	108%
O=C(CCCCCCN1CC(=O)N2[C@@H](c3cccc(Cl)c3)c3[nH]c4ccccc4c3C[C@H]2C1=O)NO	69.3%
COc1ccc(CCN2C(=O)CSC2=S)cc1OC	104%
CCN1C(=O)N(CC)C2SC(N/N=C/c3cccs3)=NC21 (stereo not given)	15.4%
CCN1CCN(c2cc(C(=O)Nc3nc4ccc(Oc5ccnc(C(=O)NC)c5)cc4s3)cc(C(F)(F)F)c2)CC1	93.1%
C/C(=N\NC(=S)Nc1ccc(Br)cc1)c1cc2ccccc2oc1=O	20.5%
C/C(=C(/c1ccc(O)cc1)c1ccc(OCCN(C)C)cc1)c1ccc(Cl)cc1	46.8%
COc1ccc([C@H]2c3[nH]c4ccccc4c3C[C@@H]3C(=O)N(C4CCN(Cc5ccccc5)CC4)CC(=O)N23)c(OC)c1	82.3%
COc1ccc(C2CC(c3ccc(Nc4nc(NCCO)nc(Nc5ccc(Cl)cc5)n4)cc3)=Nc3c(N)nc(N)nc3N2)cc1 (stereo not given)	94.9%
Cc1cc(F)cc(NS(=O)(=O)c2ccc(-c3cnc(C4CC4)o3)cc2)c1	34.1%
C/C=C/[C@@H]1C=C[C@@H]2C[C@H](C)CC[C@H]2[C@]1(C)/C(O)=C1/C(=O)[C@H](CO)N(C)C1=O	67.9%
Cc1ccc(Cc2cnc(NC(=O)/C(C#N)=C/c3ccc(-c4ccc(Cl)cc4)o3)s2)cc1	102%
C=C1C(=O)O[C@@H]2/C=C(/C)C3=CC(=O)[C@@](C)(C[C@H](OC(=O)/C(C)=C\C)[C@@H]12)O3	46.5%
O=C(c1ccc(O)cc1)[C@@H]1[C@@H]2CCCN2[C@@]2(C(=O)N(C(=O)c3ccc(F)cc3)c3ccccc32)[C@H]1c1ccc(F)cc1	105%
CCOC(=O)c1c(Nc2ccccc2)nn2c(-c3ccc(Br)cc3)ccnc12	62.8%
O=C(NCCCNc1cc(-c2cn(-c3ccccc3)nc2-c2cccc(O)c2)ccn1)Nc1cc(C(F)(F)F)cc(C(F)(F)F)c1	57.3%
CN1CCN(c2ccc(C(=O)/C=C/c3ccc(Cl)c(C(F)(F)F)c3)cc2)CC1	87.3%
COc1ccc([C@@H]2[C@@H](O)C(=O)N2c2cc(OC)c(OC)c(OC)c2)cc1Cl	8.59% (active)
CS(=O)(=O)c1nccc(-c2c(-c3ccc(F)c(OCc4ccccc4)c3)nc3sccn23)n1	91.3%

Compound	growth
CCN(CC)CCN1C(=O)c2c(c3c4cccnc4[nH]c3c3ccc4ccccc4c23)C1=O	109%
COc1ccc(-c2nn(-c3ccccc3)cc2/C=C/C(=O)c2ccc(NC(=O)CCCCCCC(=O)NO)cc2)cc1	87.2%
C/C(=C(/c1ccc(O)cc1)c1ccc(OCCN2CCCCCC2)cc1)c1ccccc1	44.3%
CS(=O)(=O)c1ccc(-c2nn(-c3ccccc3)cc2/C=N/NC(=O)c2ccncc2)cc1	108%
Cc1ccc(NC(=O)c2ccc(CN3CCN(C)CC3)c(I)c2)cc1Oc1ccc(-c2[nH]nc3ncnc(N)c23)cc1	66.2%
COc1ccc(C(=O)n2cc(C=O)c3ccccc32)cc1	101%
Cc1ccc(NC(=O)c2ccc(CN3CCN(C)CC3)c(C(F)(F)F)c2)cc1Oc1ccc(-c2[nH]nc3ncnc(N)c23)cc1	72.8%
COc1ccc(-c2no[n+]([O-])c2Nc2ccccc2Br)cc1	88.9%
Cc1ccc(/C=C/c2nn3c(-c4ccco4)nnc3s2)cc1	116%
O=C(O)c1ccc(-n2cc(CNc3ccc(Cl)cc3)c(-c3ccc(F)cc3)n2)cc1	100%
CCN(CC)CCN1C(=O)c2c(c3c4cc(Br)ccc4[nH]c3c3ccc4ccccc4c23)C1=O	-4.17% (active)
CN1C(=O)N(C)C2C1NN=c1s/c(=C\c3ccccn3)c(=O)n12 (stereo not given)	104%
COc1cc(/C=N/n2cnc3oc(-c4ccccc4)cc3c2=N)cc(CN2CCN(C)CC2)c1O	68%
C=CCn1c(SCC(=O)Nc2cccc(C(=O)/C=C/c3cc(OC)c(OC)c(OC)c3)c2)nc2ccccc2c1=O	82%
CC(=O)NC(C)(C)C(=O)N[C@@H](C)C(=O)NC(C)(C)C(=O)N[C@@H](C)C(=O)NC(C)(C)C(=O)N[C@@H](C)C(=O)N[C@@H](CCC(N)=O)C(=O)NC(C)(C)C(=O)N[C@H](C(=O)NC(C)(C)C(=O)NCC(=O)N[C@@H](CC(C)C)C(=O)NC(C)(C)C(=O)N1CCC[C@H]1C(=O)N[C@H](C(=O)NC(C)(C)C(=O)NC(C)(C)C(=O)N[C@@H](CCC(N)=O)C(=O)N[C@@H](CCC(N)=O)C(=O)N[C@H](CO)CC1CCCCC1)C(C)C)C(C)C	62.1% [5 µM]
CC(=O)c1ccc(NC(=O)COc2ccc(C3SCC(=O)N3c3ccc(Br)cc3)cc2)cc1 (stereo not given)	100%
IP(CCCSc1n(Cc2ccc3ccccc3c2)c(-c2ccccc2)c(-c2ccccc2)[n+]1Cc1ccc2ccccc2c1)(c1ccccc1)(c1ccccc1)c1ccccc1	67.1%
COc1cc2c3c(n(CCCNC4CCCCC4)c(=O)c2cc1OC)-c1cc2c(cc1C3=O)OCO2	90.5%
Cc1cnc2nc(NN)[nH]n12	107%
O=C(CSc1ccc(-c2nc3ccccc3[nH]2)cn1)N1CCN(c2ccccc2F)CC1	89.4%
